Sm TGR block – inhibitors of Schistosoma mansoni thioredoxin glutathione reductase. AID 485364. hit rate 3% among 360,000. Potency, µM (highest dose often 114 µM), hits mostly inhibitors. purified TGR, DTNB reduction, TNB absorbance 405 nm; further: nearly all actives have a fitted effect of over 60% in size
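Kinetic colorimetric format: TGR-catalysed, NADPH-driven DTNB reduction monitored via TNB absorbance. Enzyme dispensed at 20 nM; compound exposure 15 min at room temperature before reaction start.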
RE007 growth inh – less growth of the S. pombe RE007 Vpr strain; S. pombe RE007 Vpr strain, BacTiter-Glo ATP luminescence, 24 h; Potency, µM (series often up to 92.2 µM), usual class: inhibitors; hit rate 0.21% among 360,000; AID 651644; active means well fitted falling curve with a large enough effect; inconclusive means small, poorly fitted or top-dose-only effect; inactive means no such curve, though single readings can be large or run the other way; further: nearly all actives have a fitted effect of over 50% in size
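Fission yeast strain RE007, carrying one chromosomally integrated HIV-1 vpr copy, was seeded at OD 0.01 in PMG+AL medium with 23 nL pinned compound. After 24 h at 30 °C and 99% humidity, viability was read by BacTiter-Glo luminescence.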
AmpC inh no detg – blocks E. coli AmpC beta-lactamase in detergent-free assay | Potency, µM (top dose mostly 57.1 µM), hits mostly inhibitors | P00811 | AmpC nitrocefin hydrolysis, absorbance 480 nm, 0.0001% Triton | hit rate 0.52% among 330,000; further: nearly all actives have a fitted effect of over 20% in size
Target sequence (P00811 whole entry, looked up): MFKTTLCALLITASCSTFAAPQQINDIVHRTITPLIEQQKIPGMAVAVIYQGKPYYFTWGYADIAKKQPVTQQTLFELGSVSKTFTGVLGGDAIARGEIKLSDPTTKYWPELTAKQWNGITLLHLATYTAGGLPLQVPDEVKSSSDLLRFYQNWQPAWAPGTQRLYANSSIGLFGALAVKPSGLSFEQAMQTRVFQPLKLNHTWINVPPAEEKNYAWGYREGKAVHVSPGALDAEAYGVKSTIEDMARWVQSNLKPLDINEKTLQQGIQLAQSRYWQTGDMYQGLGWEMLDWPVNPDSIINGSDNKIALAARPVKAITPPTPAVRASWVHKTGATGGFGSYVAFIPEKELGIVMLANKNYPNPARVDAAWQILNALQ
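AmpC (5.3 nM in the dispensed reagent) in 20 mM phosphate pH 7.0 with 0.01% (detergent screen) or 0.0001% Triton X-100 was preincubated with compounds for 15 min at room temperature. Nitrocefin was then added from an 800 uM solution, and hydrolysis was followed at 480 nm.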
FBPA Giardia inh – blocks Giardia fructose-bisphosphate aldolase activity; A8B2U2; purified Giardia FBPA; Potency, µM (series often up to 59.6 µM), actives largely listed as inhibitors; hit rate 0.71% among 290,000; AID 2451; further: nearly all actives have a fitted effect of over 55% in size
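40 nM FBPA preincubated 10 min at RT with compound (up to 57.5 uM final), then substrate plus GAPDH/TPI/NAD/arsenate coupling and diaphorase/resazurin added. Fluorescence read after 20 min at RT, 525/598 nm.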
AmpC inh detg – AmpC beta-lactamase inhibition with detergent present. hit rate 0.041% among 370,000. P00811. AmpC hydrolysis of nitrocefin, absorbance 480 nm, 0.01% Triton. Potency, µM (doses to about 114 µM), actives largely listed as inhibitors; further: nearly all actives have a fitted effect of over 25% in size
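20 mM phosphate pH 7.0 + 0.01% (detergent screen) or 0.0001% Triton X-100; 5.3 nM AmpC reagent; cpd preinc 15 min RT; nitrocefin (800 uM stock) to start; A480 q20 s × 4 min; Activity was normalised to no-enzyme and no-compound control wells.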
A number is an active result; . = inactive; ? = inconclusive; / = no result given; [ ] = dose if it differs, or a comment. In the library only some 3.4% were active in any assay of this set; here they are far more common. Unless noted, the call rests on the fitted dose curve; in most records, active means well fitted curve in the direction sought with a large enough effect; inconclusive means small, poorly fitted or top-dose-only effect, or another doubt; inactive means no such curve, though single readings can be large; an effect the other way counts as inactive or inconclusive.

SMILES | Sm TGR block | RE007 growth inh | AmpC inh no detg | FBPA Giardia inh | AmpC inh detg
Cn1ncc(Cl)c1C(=O)Nc1cccc(Cl)c1 | 44.7µM | ? | . | . | ?
O=C(Nc1ccc(F)cc1)Nc1ccc(N2CCOCC2)c2nonc12 | / | . | . | . | .
CCOC(=O)C1=C(C)N(c2ccccc2)C(=O)/C1=C\c1ccco1 | 44.7µM | . | . | . | .
Cc1ccc(S(=O)(=O)N(C)C)cc1NC(=O)C(C)OC(=O)CC1CC2CCC1C2 (centres undefined) | / | . | / | / | /
CN1CCN(Cc2c(O)ccc3cc(Br)ccc23)CC1 | 3.55µM | ? | . | . | .
CC[C@@H](C)[C@H](NC(=O)OC(C)(C)C)c1nnc(S(=O)(=O)Cc2cc(C)ccc2C)o1 | 2.82µM | ? | ? | . | 11.2µM
CCOc1cc(/C=N/Nc2nc(N3CCCCC3)nc(N3CCCCC3)n2)ccc1OC(=O)c1ccco1 | . | . | . | . | .
COC(=O)c1cc2sccc2n1CC(=O)Nc1ccc(OC)c(OC)c1OC | . | . | . | . | .
O=C(Nc1ccc(NC(=O)c2cccs2)cc1)c1ccc(Br)o1 | . | . | . | . | .
O=C1N/C(=C/c2ccc(N3CCOCC3)o2)C(=O)N1c1cccc(Cl)c1 | 2.8µM | . | .[2.29 µM] | . | .
CC(=O)c1c(COC(=O)c2ccco2)nc2ccccc2[n+]1[O-] | 39.8µM | . | . | . | .
Cc1c(N2C(=O)/C(=C\c3ccccc3O)SC2=S)c(=O)n(-c2ccccc2)n1C | . | . | . | ? | .
Cc1ccc(/C=C2/NC(=O)N(Cc3ccc(Br)cc3)C2=O)o1 | 50µM | / | 2.5µM | ? | .
O=C(O)c1ccc2c(=O)n3c(nc2c1)/C(=C/c1ccc(C(F)(F)F)cc1)CC3 | . | . | . | . | .
COc1cc(/C=C/CN2CCC(Oc3ccc(C(=O)N4CCCC4)cc3)CC2)ccc1O | 18µM | . | . | . | ?
CCCC(=O)N1CCOCC1c1cc(C(=O)NCc2ccccc2)no1 (centres undefined) | / | . | / | / | /
CCCC(c1nnnn1Cc1ccco1)N1CCN(c2cc(Cl)ccc2C)CC1 (centres undefined) | . | . | . | . | .
COC(=O)c1ccccc1NC(=S)NC(=O)c1ccc2c(c1)OCO2 | 11µM | . | . | / | .
COc1ccccc1/C=N/NC(=O)CO | . | . | . | . | .
COc1ccccc1-n1nnnc1SCC(=O)NCC1(N2CCOCC2)CCCCC1 | . | . | . | / | .
Cc1ccc(-c2nnc3ccc(SCC(=O)NCc4ccco4)nn23)cc1 | 50µM | . | . | . | .
Cc1ccc2nsnc2c1NC(=S)NC(=O)c1ccco1 | 45µM | . | . | ? | .
Cc1cc(-c2n[nH]c(=S)n2/N=C/c2ccc(C)o2)n[nH]1 | . | . | . | ? | .
Cc1nc(N2CCCC2)ncc1C(=O)NCc1ccccc1Cl | ? | / | / | / | .
Cc1ccccc1N(Cc1cc(=O)[nH]c2ccccc12)C(=O)CCl | 14.1µM | / | . | . | .
SMILES | Sm TGR block | RE007 growth inh | AmpC inh no detg | FBPA Giardia inh | AmpC inh detg
CC1=C(C(=O)NC2CCCC(C)C2C)C2(CCCCC2)OC1=O (centres undefined) | . | . | 35µM | . | .
CCSc1ccc2nnc(-c3ccc(F)cc3)n2n1 | . | . | 0.4µM | . | .
O=S(=O)(NCCNS(=O)(=O)c1cccs1)c1cccs1 | . | . | . | . | .
Cc1ccc2nc(-c3ccc(O)c(O)c3)cn2c1 | ? | . | . | ? | .
COC(=O)c1ccc2c(c1O)C(=O)c1ccccc1C2=O | . | 4.5µM | . | ? | .
CCCn1c(CCC(=O)O)ccc1-c1cccs1 | 3.55µM | . | . | . | ?
Cc1ccc(/C=C2/C(=O)c3ccc(C(=O)O)cc3C2=O)o1 | 5µM | . | . | ? | .
O=C(Nc1ccc2nc(-c3ccc(Br)o3)[nH]c2c1)c1cccs1 | 25µM | . | . | . | .
CCOC(=O)c1cccc(NC(=O)CC(c2cc(OC)c(OC)c(OC)c2)N2Cc3ccccc3C2=O)c1 (centres undefined) | . | / | / | / | ?
CCCc1ncc(CN2CCC(C(=O)Nc3cccc(-c4cscn4)c3)CC2)cn1 | . | . | . | . | ?
Cc1[nH]c2ccccc2c1C(C[N+](=O)[O-])c1ccco1 (centres undefined) | 22µM | . | . | ? | .
O=C(CN1C(=O)NC2(CCCC2)C1=O)Nc1cc(C(F)(F)F)ccc1N1CCCCC1 | . | . | 35µM | / | ?
Cc1cc(SCC(=O)N/N=C/c2ccc(O)c(O)c2O)c(C)cc1Br | 35.5µM | ? | 17.8µM | 3.54µM | .
CC12CN(C(=O)c3ccco3)CC(c3ccccc3)(CN(C(=O)c3ccco3)C1)C2=O | ? | . | . | . | .
O=C(CSC1=NS(=O)(=O)c2cc(F)ccc2N1)Nc1ccccc1 | . | . | . | / | .
Cc1c(CN2CCCCC2C)c(=O)n(-c2ccccc2)n1C (centres undefined) | . | . | . | . | ?
CC(C)N(C(=S)Nc1cccc(S(=O)(=O)N(C)C)c1)c1ccccc1 | 11µM | . | . | . | .
COc1cc(C(=O)Nc2ccc(C(=O)c3ccncc3)cc2)cc(OC)c1OC | / | . | / | / | /
Cc1cc(NC(=O)Cc2ccccc2)nc2c1c(=O)oc1ccccc12 | . | . | 6.31µM | . | ?
CCN1C(=O)/C(=C/c2ccc(C)o2)N(C)C1=S | 28µM | ? | . | . | ?
Cc1noc(C)c1S(=O)(=O)N1CCC(C(=O)N2CCN(C3CCCC3)CC2)CC1 | 32µM | / | . | . | .
O=[N+]([O-])c1cccc(S(=O)(=O)N2CN(c3ccc(Br)cc3)c3nc4ccccc4nc32)c1 | / | . | . | / | /
C=C1CCN(C(Cc2ccccc2)C(=O)OC)S(=O)(=O)c2ccc(F)cc21 (centres undefined) | 22.4µM | . | . | . | .
COc1ccc(CNc2nc(-c3ccc(C(=O)N(C)C)cc3)nc3ccccc23)c(OC)c1 | / | / | / | . | /
COc1cc(/C=C/CN2CCC(CO)(CC3CCCCO3)CC2)ccc1O (centres undefined) | 13µM | . | . | . | .
Cn1c(SCC(=O)Nc2cccc(F)c2)nnc1-c1cccnc1 | . | . | . | . | .
CCC(=O)NC(c1ccc(C)cc1)c1cc([N+](=O)[O-])c2cccnc2c1O (centres undefined) | . | . | . | ? | .
COc1ccc(-c2cc3ccc(OC)cc3cn2)cc1 | 16µM | . | . | / | .

Compound activity deposited in PubChem BioAssay by National Center for Advancing Translational Sciences (NCATS).
